Bioassay records as filed in PubChem BioAssay.
An excerpt weighted towards active compounds, which were near 0.64% of everything screened.
TRb SRC2 PPI = qHTS for Inhibitors of the Interaction of Thyroid Hormone Receptor and Steroid Receptor Coregulator 2; Thyroid hormone receptor beta (Homo sapiens), P10828; TRbeta-SRC2 peptide binding, fluorescence polarization; receptor liganded with 1 µM T3; Potency, µM (highest dose often 106 µM), for inactives: top-dose activity change, negative = inhibition, usual class: inhibitors; 0.065% of 280,000 active; AID 1469, 2008;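 also: plate controls were bound peptide for no effect and peptide without receptor for full effect; nearly all actives have a fitted effect of over 50% in size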
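Read-out is fluorescence polarization (555 nm excitation, 632 nm emission) of a Texas Red SRC2 coactivator peptide; loss of signal reflects blocked binding to human TRb ligand-binding domain in the presence of 1 uM T3.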
RECQ1 helicase = qHTS Assay for Inhibitors of RecQ-Like Dna Helicase 1 (RECQ1). RECQ1 DNA unwinding, red fluorescence kinetic read. 0.54% of 240,000 active. ATP-dependent DNA helicase Q1 (Homo sapiens), P46063. Potency, µM (highest dose often 57.3 µM), for inactives: at the highest dose activity, negative = inhibition, most hits filed as inhibitors;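 also: plate controls were vehicle for no effect and no enzyme for full effect; nearly all actives have a fitted effect of over 30% in size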
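RECQ1T1 50 nM; forked duplex (20 bp + 30-nt ss tails) 200 nM, ATP 2 mM final; pH 8.0, 2 mM MgCl2, 2.5 ug/ml poly(dI-dC); 15 min compound preincubation; discontinuous kinetic read over 2 h at RT.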
TR SRC2 fluor cs = Total Fluorescence Counterscreen for Inhibitors of the Interaction of Thyroid Hormone Receptor and Steroid Receptor Coregulator 2; TRb/SRC2 Texas Red total fluorescence interference; Potency, µM (highest dose often 106 µM), inactives show at the top dose fluorescence change, negative = quenching; 0.29% of 280,000 active; AID 1479, 2009; active = well fitted curve in either direction with a large enough effect; inconclusive = small, poorly fitted or top-dose-only effect
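Flags fluorescent or light-absorbing compounds by total fluorescence, S + 2P, at 555 nm excitation and 632 nm emission. Mixture: 20 nM Texas Red SRC2 peptide, 0.6 uM human TRb LBD, 1 uM T3, 5% DMSO; compound exposure 5 h at ambient temperature.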
BLM helicase inh = qHTS Assay for Inhibitors of Bloom's syndrome helicase (BLM) | Potency, µM (titrated, usually from 56.1 µM), inactives show at the highest dose activity change, negative = inhibition, hits mostly inhibitors | RecQ-like DNA helicase BLM (Homo sapiens), P54132 | 0.2% of 350,000 active | AID 2528, 2010 | recombinant BLM DNA unwinding, fluorescence dequenching;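 also: plate controls were vehicle for no effect and no enzyme for full effect; nearly all actives have a fitted effect of over 35% in size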
Target sequence (P54132 whole entry, looked up): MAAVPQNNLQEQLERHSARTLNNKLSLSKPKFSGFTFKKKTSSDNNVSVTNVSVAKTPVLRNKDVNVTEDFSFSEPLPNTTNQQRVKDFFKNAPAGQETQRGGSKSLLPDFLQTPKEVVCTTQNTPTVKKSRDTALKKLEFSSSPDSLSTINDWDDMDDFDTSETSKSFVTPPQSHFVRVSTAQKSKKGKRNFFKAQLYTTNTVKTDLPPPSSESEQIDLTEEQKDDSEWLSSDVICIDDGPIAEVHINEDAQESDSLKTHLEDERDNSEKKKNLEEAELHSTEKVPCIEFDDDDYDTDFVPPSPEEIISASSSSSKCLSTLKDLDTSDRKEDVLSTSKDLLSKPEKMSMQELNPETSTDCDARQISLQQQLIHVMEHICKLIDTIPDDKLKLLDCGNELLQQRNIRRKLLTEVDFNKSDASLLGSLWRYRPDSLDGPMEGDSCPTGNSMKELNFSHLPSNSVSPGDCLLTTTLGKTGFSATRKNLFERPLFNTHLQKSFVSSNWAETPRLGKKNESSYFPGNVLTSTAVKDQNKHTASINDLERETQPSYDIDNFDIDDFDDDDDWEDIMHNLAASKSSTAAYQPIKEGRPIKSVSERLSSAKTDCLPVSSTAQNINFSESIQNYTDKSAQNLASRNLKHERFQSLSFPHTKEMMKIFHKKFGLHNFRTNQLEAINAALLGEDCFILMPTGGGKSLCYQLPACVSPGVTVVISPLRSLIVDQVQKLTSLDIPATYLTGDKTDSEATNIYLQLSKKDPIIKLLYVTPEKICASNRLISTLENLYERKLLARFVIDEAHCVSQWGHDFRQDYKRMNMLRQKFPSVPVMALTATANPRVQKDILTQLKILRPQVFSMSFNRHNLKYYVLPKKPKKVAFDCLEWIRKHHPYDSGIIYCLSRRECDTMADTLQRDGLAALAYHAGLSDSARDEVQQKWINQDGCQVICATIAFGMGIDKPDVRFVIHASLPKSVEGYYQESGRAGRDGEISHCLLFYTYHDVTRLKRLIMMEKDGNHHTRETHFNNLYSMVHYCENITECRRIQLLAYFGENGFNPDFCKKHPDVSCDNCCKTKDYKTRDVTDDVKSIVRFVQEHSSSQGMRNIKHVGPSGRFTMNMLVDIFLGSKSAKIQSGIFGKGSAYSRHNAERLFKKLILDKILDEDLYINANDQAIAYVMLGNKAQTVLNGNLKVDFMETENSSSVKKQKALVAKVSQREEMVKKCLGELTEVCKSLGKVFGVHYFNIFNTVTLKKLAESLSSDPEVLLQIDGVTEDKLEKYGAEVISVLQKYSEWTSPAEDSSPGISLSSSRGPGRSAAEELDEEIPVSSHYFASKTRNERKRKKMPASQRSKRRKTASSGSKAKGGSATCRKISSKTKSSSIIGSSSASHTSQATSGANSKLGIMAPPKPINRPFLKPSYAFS
An asterisk follows results filed as active; i = inactive; u = inconclusive; x = no result shown; ! = repeats disagree; [ ] = dose if it differs, or a comment. Unless noted, calls follow the shape of the dose curve; as a rule, active = well fitted curve in the direction sought with a large enough effect; inconclusive = small, poorly fitted or top-dose-only effect, or another doubt; inactive = no such curve, though single readings can be large; an effect the other way counts as inactive or inconclusive. Unless noted, % is scaled to controls: 0 for no effect and ±100 for the full control effect; potency is read from the fitted curve at half-maximal effect.

SMILES	TRb SRC2 PPI	RECQ1 helicase	TR SRC2 fluor cs	BLM helicase inh
COC(=O)/C(C#N)=C/c1ccc(-c2ccc(S(N)(=O)=O)cc2)o1	-6%	3.2µM*	3%	1%
Cc1ccc(OCCn2cc(/C=N/NC(=O)c3ccncc3)c3ccccc32)cc1	7%	25µM*	-3%	-2%
C=CCN1C(=O)/C(=C\C=C2\N(C)c3ccccc3C2(C)C)SC1=S	13%	1.4µM*	u	u
CC(C)(C)C1CCC(O)CC1 (centres undefined)	0%[201 µM]	x	-4%[201 µM]	x
COc1cc(OC)cc(C(=O)NCc2ccc3c(c2)cc(C)n3C)c1	-28%	u	u	0%
CCCCNC(=O)CCn1c(=O)c2ccccc2n(Cc2cccc(Cl)c2)c1=O	8%	x	5%	3%
CC1=C(C(=O)OCc2ccc(C)cc2)C(c2cccc(F)c2F)CC(=O)N1 (centres undefined)	-3%	x	-1%	0%
Cc1ccc(NC(=O)CSc2nc(NS(=O)(=O)c3ccccc3)cc(=O)[nH]2)cc1	15%	u	-7%	u
COc1ccc(NC(=O)c2cn3c4c(ccc(Cl)c4c2=O)OC(C)C3)cc1OC (centres undefined)	-18%	x	25µM*[quencher]	-6%
CN(C)c1ccc(C(=C2C=CC(=[N+](C)C)C=C2)c2ccc(N(C)C)cc2)cc1	100µM*	10µM*	-10%[201 µM]	22µM*!
Cc1ccc(-c2nnc(Nc3ccc(C(=O)N(C)C)cc3)c3ccccc23)cc1S(=O)(=O)N(C)C	1%	x	1%	0%
CCc1ccc(NC(=O)c2cc3nc(-c4ccc(C)cc4)cc(C(F)(F)F)n3n2)cc1	6%	x	-6%	1%
C=CCn1c(NS(=O)(=O)c2ccccc2)c(S(=O)(=O)c2ccc(C)cc2)c2nc3ccccc3nc21	-11%	-6%	-2%	4.5µM*
COc1ccc(NC(=O)CSc2nnc(Cc3cccn3C)n2-c2ccc(OC)cc2)cc1	-1%	1%	-1%	-4%
O=C(NC(Cc1ccccc1)C(=O)O)/C(=C/c1ccc([N+](=O)[O-])cc1)NC(=O)c1ccco1 (centres undefined)	x	x	x	3%
O=C(O)CCC(=O)Nc1ccc(S(=O)(=O)N2CCCC2)cc1	1%	-1%	-6%	-1%
COc1cc2nc(Nc3cccc(F)c3)nc(N)c2cc1OC	-1%	x	-2%	-5%
O=C(N/N=C/c1cc2ccccc2nc1Cl)/C(=C/c1cccs1)NC(=O)c1ccccc1	-8%	25µM*	-6%	u
CN(C)c1ccc(CN(Cc2ccco2)C(=O)c2ccc(F)cc2)cc1	0%	x	5%	-5%
O=C(CSc1nc2scc(-c3ccco3)c2c(=O)n1-c1ccccc1)N1CCOCC1	-10%	i	-1%	-5%
O=c1c(C(c2ccccc2)c2c(O)sc3ccccc3c2=O)c(O)sc2ccccc12	21%	32µM*	-4%	u
Cc1nc(-n2nc(C)c(Cc3ccc(Cl)cc3)c2C)sc1C(=O)N1CCCCC1C (centres undefined)	-22%	x	17783µM*[quencher]	-7%
Cc1ccc(Cl)cc1NC(=O)CN1C(=O)C(C)(C)c2cc(S(=O)(=O)N3CCCCC3)ccc21	-20%	x	0.0045µM*[quencher]	-7%
Cc1cccc(NC(=O)CN2C(=O)CCc3ccccc32)c1C	-16%	x	11µM*[quencher]	-6%
CC(C)C(=O)OC(=O)C(C)C	5%[201 µM]	x	-1%[201 µM]	x
SMILES	TRb SRC2 PPI	RECQ1 helicase	TR SRC2 fluor cs	BLM helicase inh
COc1ccc2[nH]c3c(=O)n(Cc4ccc(C(=O)NCC5CCCO5)cc4)c(=S)[nH]c3c2c1 (centres undefined)	3%	20µM*	-2%	-20%
O=C(CSc1ccccc1)Nc1nc2ccccc2[nH]1	-4%	-1%	3%	-8%
O=C1c2cccc3c(N4CCCCC4)ccc(c23)C(=O)N1c1cccc(O)c1	-6%	i	3%	3%
C=C(C)C(=O)Nc1cccc(C2=NOC3(C2)C[C@@H](C(N)=O)N(C(=O)c2ccc(Cl)cc2)C3)c1 (some centres undefined)	1%	13µM*	-3%	-19%
Cc1ccc(NC(=O)Cn2c(=O)n(CCC(=O)NCc3ccccc3Cl)c(=O)c3ccccc32)cc1	6%	x	2%	-6%
CCOc1ccc(/C=C2/SC(=S)N(C(C(=O)O)c3ccccc3)C2=O)cc1OCC (centres undefined)	-11%	22µM*	-7%	-7%
CCN(CC)Cc1cc(O)c(CN(CC)CC)cc1O	-10%	25µM*	u	-2%
CCOC(=O)c1cc2c(ccn2C)n1Cc1ccccc1Cl	1%	-6%	-1%	-4%
Nc1cc2c3c(cccc3c1)C(=O)N(CCN1CCCC1)C2=O	-6%	u	-3%	118%
Cc1ccccc1C(=O)/C(C#N)=N/Nc1c(C)n(C)n(-c2ccccc2)c1=O	-3%	-4%	8%	-5%
N#CC(c1ccc(Cl)cc1)c1c(Cl)cc(-n2ncc(=O)[nH]c2=O)cc1Cl (centres undefined)	x	x	x	-4%
COC(=O)c1c(C)c2c(C)cc3ccccn3c-2c1C(=O)OC	-1%	-1%	-1%	0%
COc1ccc(N2CCN(C(CNS(=O)(=O)c3c(C)cc(C)cc3C)c3ccco3)CC2)cc1 (centres undefined)	6%	x	0%	-12%
Cc1cc(O)c(-c2ccnc3cc(-c4ccccc4)nn23)cc1Cl	-6%	x	11µM*[quencher]	-9%
Cc1ccc(-n2cccc2/C=C2/C(=N)N3C(=NC2=O)SN=C3S(C)(=O)=O)cc1Cl	19%	-10%	u	28µM*
N#CC(C#N)=c1ccc2c(c1)NC1(CCCCC1)N=2	u	-10%	45µM*[fluorescent]	-13%
COc1ccc(-c2noc(-c3ccc(C)cc3Cl)n2)cc1OC	-7%	x	0.13µM*[quencher]	-5%
CCOC(=O)NN1C(=O)c2ccccc2NC1c1ccccc1 (centres undefined)	6%	-2%	u	7%
CCc1ccc(-n2c(SCC(=O)N3CCC(C(=O)O)CC3)nnc2-c2ccncc2)cc1	5%	i	-2%	0%
Cc1ccc(NC(=O)CSc2nc3nccnc3c(=O)n2CCc2c[nH]c3ccccc23)cc1	u	x	25µM*[quencher]	3%
O=C(CSc1nc2c([nH]c3ccccc32)c(=O)n1-c1cccc(Cl)c1)N1CCc2ccccc21	4%	x	6%	-3%
CCOCCc1nnc(NC(=O)C(=O)c2cc(C)n(-c3ccc(C)c(C)c3)c2C)s1	8%	x	0%	-2%
O=C(Nc1ccc(-n2nncc2-c2ccco2)cc1)c1cccc(F)c1	-9%	-8%	-1%	-11%
O=C1N/C(=C/c2ccco2)C(=O)N1Cc1ccccc1F	4%	11µM*	-4%	-17%
O=C(/C=C/c1ccco1)Nc1ccc(CN2CCOCC2)cc1	5%	19%	3%	-2%
CC1(OC(=O)C2CCCC2)C(=O)C=C2C=C3CCCN3C=C2C1=O (centres undefined)	5%[11.2 µM]	i[11.5 µM]	-3%[11.2 µM]	-6%[12.4 µM]
CC1=C(/C=C/C(C)=C/C=C/C(C)=C\C(=O)O)C(C)(C)CCC1	22µM*!	5%	28µM*![fluorescent]	2%
CCC(=O)Nc1cc(-c2nc3ccccc3s2)c(Cl)cc1Cl	-11%	x	35µM*[quencher]	-5%
COc1cc(/C=C2\SC(=S)N(NS(=O)(=O)c3ccccc3)C2=O)ccc1O	19%	28µM*	8%	-6%
N#C/C(=C\c1ccc(O)c(O)c1)C(=O)Nc1cccc2ncccc12	x	x	x	13µM*
